The entries come from a sample that favours hits as a whole.
nsP2pro inh = Primary qHTS for inhibitors of NSP2Pro chikungunya virus (CHIKV); Polyprotein P1234 (Chikungunya virus (strain S27-African prototype)), Q8JUX6; AID 1964107, 2024; Potency, µM (top dose mostly 24.9 µM), for inactives: at the top dose activity change, negative = inhibition, most hits filed as inhibitors; 1.1% of 31,000 active; FRET peptide cleavage, nsP2pro, fluorescence 1 h; note: nearly all actives have a fitted effect of over 60% in size
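Purified recombinant nsP2pro (150 nM final) in 10 mM Tris-HCl pH 8.0 with 0.01% Tween 20 was preincubated 15 min at room temperature with compound (7 concentrations, up to 25 uM). FRET peptide 2 substrate (2.5 uM final) was then added; fluorescence was read after 1 h.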
CHIKV nsP2 cell = Secondary cell base assay for inhibitors of NSP2Pro Chikungunya virus (CHIKV); shares compounds with nsP2pro inh; cell-based CHIKV nsP2 protease reporter assay; Potency, µM (titrated, usually from 51.1 µM), without a hit: at the top dose activity change, negative = inhibition, usual class: inhibitors; 10% of 450 active; AID 1964100, 2024; note: nearly all actives have a fitted effect of over 70% in size
Target sequence (Q8JUX6 220-798 limits assumed): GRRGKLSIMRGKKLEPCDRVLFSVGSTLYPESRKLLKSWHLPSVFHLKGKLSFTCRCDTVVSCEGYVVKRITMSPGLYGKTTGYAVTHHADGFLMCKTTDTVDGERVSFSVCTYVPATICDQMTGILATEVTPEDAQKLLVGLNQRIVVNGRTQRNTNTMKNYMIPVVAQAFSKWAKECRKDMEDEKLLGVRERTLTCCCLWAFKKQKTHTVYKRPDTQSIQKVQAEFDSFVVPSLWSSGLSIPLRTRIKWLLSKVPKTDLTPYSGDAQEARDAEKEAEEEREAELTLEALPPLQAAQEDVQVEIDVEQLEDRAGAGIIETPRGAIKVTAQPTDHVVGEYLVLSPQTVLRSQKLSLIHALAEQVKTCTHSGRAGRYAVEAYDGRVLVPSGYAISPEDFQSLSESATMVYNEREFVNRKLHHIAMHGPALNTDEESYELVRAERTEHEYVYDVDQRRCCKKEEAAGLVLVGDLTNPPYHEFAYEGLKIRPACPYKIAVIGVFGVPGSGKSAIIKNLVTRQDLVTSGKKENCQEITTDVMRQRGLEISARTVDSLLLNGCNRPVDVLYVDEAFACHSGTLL
CHIKV NSP2 FL = Selectivity profile for inhibitors of NSP2Pro chikungunya virus (CHIKV): Full length NSP2 enzyme counterscreen (CHIKV-NSP2); shares compounds with nsP2pro inh; Full-length CHIKV NSP2 protease enzymatic counterscreen; Potency, µM (top dose mostly 50.7 µM), without a hit: top-dose activity change, negative = inhibition, most hits filed as inhibitors; 39% of 410 active; AID 1964101, 2024; note: nearly all actives have a fitted effect of over 65% in size
Furin counterscr = Selectivity profile for inhibitors of NSP2Pro chikungunya virus (CHIKV): Human furin counterscreen; Recombinant human furin enzymatic counterscreen, fluorogenic substrate; Potency, µM (series often up to 50.6 µM), without a hit: top-dose activity change, negative = inhibition, actives largely listed as inhibitors; 6% of 410 active; shares compounds with nsP2pro inh
nsP2 NS23 pep = Selectivity profile for inhibitors of NSP2Pro chikungunya virus (CHIKV): Endogenous NS2/3 peptide Counterscreen. Purified CHIKV nsP2 protease, endogenous NS2/3 peptide cleavage. 34% of 410 active. Potency, µM (doses to about 51 µM), without a hit: top-dose activity change, negative = inhibition, usual class: inhibitors. AID 1964103, 2024. shares compounds with nsP2pro inh; note: nearly all actives have a fitted effect of over 55% in size
Papain counter = Selectivity profile for inhibitors of NSP2Pro chikungunya virus (CHIKV): Papain Counterscreen | AID 1964104, 2024 | Potency, µM (top dose mostly 51 µM), inactives show top-dose activity change, negative = inhibition, usual class: inhibitors | purified papain protease activity, enzymatic inhibition | 5% of 410 active | shares compounds with nsP2pro inh
nsP2pro conf qHTS = Confirmatory qHTS for inhibitors of NSP2Pro chikungunya virus (CHIKV); shares compounds with nsP2pro inh; AID 1964105, 2024; 43% of 410 active; CHIKV nsP2 protease enzymatic activity, qHTS; Potency, µM (top dose mostly 25.5 µM), for the others: at the highest dose activity change, negative = inhibition, hits mostly inhibitors; note: nearly all actives have a fitted effect of over 75% in size
HCV NS3 counter = Selectivity profile for inhibitors of NSP2Pro chikungunya virus (CHIKV): NS34A-HCV Counterscreen | shares compounds with nsP2pro inh | HCV NS3/4A protease biochemical counterscreen | Potency, µM (highest dose often 50.9 µM), usual class: inhibitors | 20% of 410 active | AID 1964106, 2024; note: nearly all actives have a fitted effect of over 55% in size
* = called active by the depositor; i = inactive; ? = inconclusive; [ ] = dose if it differs, or a comment. Calls come from the whole dose curve. % is set by controls: 0 for no effect and ±100 for the full control effect; potency is the fitted concentration of half-maximal effect.

SMILES | nsP2pro inh | others
COCC(=O)N[C@@H]1CN(Cc2ccc(C)s2)CC[C@@H]1c1n[nH]c(C)n1 | i
CC(C)=CCC[C@](C)(O[C@@H]1O[C@H](CO)[C@@H](O)[C@H](O)[C@H]1O)[C@H]1CC[C@]2(C)[C@@H]1[C@H](O)CC1[C@@]3(C)CC[C@H](O)C(C)(C)C3[C@@H](O[C@@H]3O[C@H](CO)[C@@H](O)[C@H](O)[C@H]3O[C@@H]3OC[C@@H](O)[C@H](O)[C@H]3O)C[C@]12C (stereo partly drawn) | 9%[5.1 µM]
COc1ccnc(NC(=S)N2CCN(c3ccc(Cl)cc3Cl)CC2)c1 | 3%
O=C1CN(Cc2ccc(Cl)cc2)CCN1c1ccc(Cl)nn1 | 4%[39.2 µM]
Cc1n[nH]c(C)c1S(=O)(=O)N1CCCC(C(=O)Nc2ccc(Cl)cc2)C1 (stereo not drawn) | -14%
NC(=O)N/N=C/c1ccc([N+](=O)[O-])o1 | -26%
CCCn1c(C)nc2c(N3CCN(C)CC3)nc(C)nc21 | i
COc1ccc(N(Cc2cccs2)C(=O)c2ccc(OCC(C)C)cc2)cc1 | -24%
CCOC(=O)c1ccc(N2CCN(c3cccc(Cl)c3)CC2)c(NC(=O)Nc2ccc(Cl)cc2)c1 | 7%
C=C(CO)C(=O)O[C@H]1C[C@@]23O[C@@H]2CC/C(=C/[C@H]2OC(=O)C(=C)[C@H]12)CO[C@H]3O | ? | CHIKV nsP2 cell=12%[33.5 µM];CHIKV NSP2 FL=?;Furin counterscr=-1%[33.5 µM];nsP2 NS23 pep=?;Papain counter=-7%[33.5 µM];nsP2pro conf qHTS=-38%[16.7 µM];HCV NS3 counter=?
CCOC(=O)C1=C(C)NC(C)=C(C(=O)OCC)C1c1ccccc1/C=C/C(=O)OC(C)(C)C | -21%
CC(C)CNC(=O)N(C)C1CCc2nn(C)c(=O)n2CC1 (stereo not drawn) | -1%
CO[C@@H]1[C@H](O)CCC2(CO2)[C@H]1[C@@]1(C)O[C@@H]1CC=C(C)C (stereo partly drawn) | -4%
CC(CC=O)CCCC(C)(C)O (stereo not drawn) | -2%
O=C(CSc1nnc(-c2cccs2)o1)Oc1ccccc1Cl | -22%
CC1C2=CC(=O)OC2(O)CC2C1C(OC(=O)c1ccccc1)C(OC(=O)c1ccccc1)C1(O)C2(C)CCC(O)C1(C)C(=O)O (stereo not drawn) | 2.3µM* | CHIKV nsP2 cell=-3%[17.6 µM];CHIKV NSP2 FL=-3%[17.3 µM];Furin counterscr=11%[17.3 µM];nsP2 NS23 pep=3%[17.2 µM];Papain counter=-5%[17.2 µM];nsP2pro conf qHTS=-11%[8.62 µM];HCV NS3 counter=i
O=C(C1CCCN1[S+](=O)([O-])c1cccc(C(F)(F)F)c1)N1CCC(c2nc3ccncc3[nH]2)C1 (stereo not drawn) | 3%
COc1ccc(S(=O)(=O)Nc2ccc3n(c2=O)C[C@H]2C[C@@H]3CN(C(=O)c3ccccn3)C2)cc1 | -29%
O=C(Nc1ccc(N2CCC(c3ccccc3)C2)c(C(=O)O)c1)c1ccc(Cl)cc1 (stereo not drawn) | 3.5µM* | CHIKV nsP2 cell=30%;CHIKV NSP2 FL=3.7µM*;Furin counterscr=?;nsP2 NS23 pep=12µM*;Papain counter=9%;nsP2pro conf qHTS=7.1µM*;HCV NS3 counter=3.7µM*

Source: PubChem
